From PubChem BioAssay (EPA / NIEHS)
Activity calls are given as the source filed them. Rule for the calls: active = hit-call score of the fitted dose curve at least 0.9, where 1 is the maximum; inactive = score below 0.9.

Columns and labels:
Conditions in all cases: mRNA level, 48 h; actives raise or lower the signal
[1] = read-out: growth arrest and DNA damage 45 (GADD45A), GADD45A (gene 1647); experiment: LTEA_HepaRG_GADD45A: Life Technologies and Expression Analysis (LTEA) Assay for growth arrest and DNA damage 45 (GADD45A) using HepaRG (AID 2283458)
In short: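 Differentiated HepaRG cells exposed 48 h in serum-free induction medium to 8 concentrations, top 100 uM in half-log steps, 0.5% DMSO. GADD45A mRNA quantified by qRT-PCR, normalized to ACTB, GAPDH and POLR2A; bidirectional fit versus DMSO.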

[2] = read-out: Forkhead box O3 (FOXO3), FOXO3 (gene 2309); experiment: LTEA_HepaRG_FOXO3: Life Technologies and Expression Analysis (LTEA) Assay for Forkhead box O3 (FOXO3) using HepaRG (AID 2283459)
In short: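 Differentiated human HepaRG cells, 48 h post-plating, exposed in duplicate for 48 h in serum-free induction medium; 8-point half-log series from 100 uM in 0.5% DMSO. FOXO3 mRNA by TaqMan qRT-PCR, normalized to ACTB/GAPDH/POLR2A; bidirectional fit versus DMSO.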

[3] = read-out: ABC Transporter (ABCB1), ABCB1 (gene 5243); experiment: LTEA_HepaRG_ABCB1: Life Technologies and Expression Analysis (LTEA) Assay for ABC Transporter (ABCB1) using HepaRG (AID 2283460)
In short: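 HepaRG cells exposed in duplicate for 48 h in serum-free induction medium to eight half-log concentrations up to 100 uM in 0.5% DMSO. ABCB1 mRNA quantified by qRT-PCR, normalised to ACTB, GAPDH and POLR2A; fitted bidirectionally versus DMSO.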

[4] = read-out: growth arrest and DNA damage 45 (GADD45B), GADD45B (gene 4616); experiment: LTEA_HepaRG_GADD45B: Life Technologies and Expression Analysis (LTEA) Assay for growth arrest and DNA damage 45 (GADD45B) using HepaRG (AID 2283461)
In short: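 Values are bidirectional concentration-response fits against 0.5% DMSO controls. Underlying data: qRT-PCR mRNA levels in human HepaRG liver cells treated 48 h in serum-free induction medium, eight concentrations topping at 100 uM.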

[5] = read-out: ABC Transporter (ABCC3), ABCC3 (gene 8714); experiment: LTEA_HepaRG_ABCC3: Life Technologies and Expression Analysis (LTEA) Assay for ABC Transporter (ABCC3) using HepaRG (AID 2283462)
In short: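 Differentiated HepaRG liver cells receive test chemicals at eight concentrations (max 100 uM) for 48 h. Expression of ABCC3 is quantified by qRT-PCR against ACTB, GAPDH and POLR2A, and activity is fitted in both directions against the DMSO control.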

[6] = read-out: ABC Transporter (ABCB11), ABCB11 (gene 8647); experiment: LTEA_HepaRG_ABCB11: Life Technologies and Expression Analysis (LTEA) Assay for ABC Transporter (ABCB11) using HepaRG (AID 2283463)
In short: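 Differentiated human HepaRG cells in serum-free induction medium, dosed in duplicate for 48 h. Eight-point half-log series from 100 uM in 0.5% DMSO; ABCB11 mRNA by qRT-PCR, normalized to ACTB, GAPDH, POLR2A, fitted bidirectionally versus DMSO.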

[7] = read-out: ABC Transporter (ABCC2), ABCC2 (gene 1244); experiment: LTEA_HepaRG_ABCC2: Life Technologies and Expression Analysis (LTEA) Assay for ABC Transporter (ABCC2) using HepaRG (AID 2283464)
In short: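 Gene expression of ABCC2 was determined by qRT-PCR in HepaRG cells exposed 48 h to chemicals (highest 100 uM, half-log dilutions). Activity was fitted in both directions relative to 0.5% DMSO vehicle.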

[8] = read-out: Broad substrate specificity ATP-binding cassette transporter ABCG2 (Homo sapiens) (UniProt Q9UNQ0); experiment: LTEA_HepaRG_ABCG2: Life Technologies and Expression Analysis (LTEA) Assay for ABC Transporter (ABCG2) using HepaRG (AID 2283465)
In short: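 Differentiated HepaRG cells were exposed for 48 h in serum-free induction medium to 8 half-log concentrations, top 100 uM, in 0.5% DMSO. ABCG2 mRNA was measured by qRT-PCR, normalized to ACTB, GAPDH and POLR2A, with bidirectional fitting versus DMSO.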

[9] = read-out: ATP-citrate lyase (ACLY), ACLY (gene 47); experiment: LTEA_HepaRG_ACLY: Life Technologies and Expression Analysis (LTEA) Assay for ATP-citrate lyase (ACLY) using HepaRG (AID 2283466)
In short: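 Differentiated HepaRG cells exposed 48 h in serum-free induction medium to eight half-log concentrations up to 100 uM in 0.5% DMSO, duplicates. Transcript measured by Fluidigm TaqMan qRT-PCR, normalized to ACTB, GAPDH, POLR2A; bidirectional fit versus DMSO.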

[10] = read-out: Peroxisomal acyl-coenzyme A oxidase 1 (ACOX1) gene, ACOX1 (gene 51); experiment: LTEA_HepaRG_ACOX1: Life Technologies and Expression Analysis (LTEA) Assay for Peroxisomal acyl-coenzyme A oxidase 1 (ACOX1) gene using HepaRG (AID 2283467)
In short: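 HepaRG cells, plated 48 h then switched to serum-free induction medium, were exposed in duplicate for 48 h to 8-point half-log concentrations up to 100 uM in 0.5% DMSO. ACOX1 mRNA was measured by qRT-PCR, normalized to ACTB/GAPDH/POLR2A, and fitted bidirectionally versus DMSO.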

[11] = read-out: Alkaline Phosphatase, Placental (ALPP) gene, ALPP (gene 250); experiment: LTEA_HepaRG_ALPP: Life Technologies and Expression Analysis (LTEA) Assay for Alkaline Phosphatase, Placental (ALPP) gene using HepaRG (AID 2283468)
In short: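 Expression of ALPP was quantified by qRT-PCR against three housekeeping genes in human HepaRG cultures treated for 48 h with an eight-point concentration series up to 100 uM. Activity in either direction was fitted relative to 0.5% DMSO.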

[12] = read-out: Bcl-2 (BAD) gene, BAD (gene 572); experiment: LTEA_HepaRG_BAD: Life Technologies and Expression Analysis (LTEA) Assay for Bcl-2 (BAD) gene using HepaRG (AID 2283469)
In short: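 Differentiated HepaRG cells were exposed in duplicate in 0.5% DMSO for 48 h to eight-point half-log concentrations up to 100 uM. BAD mRNA was measured by Fluidigm TaqMan qRT-PCR, normalized to ACTB, GAPDH and POLR2A, and fitted bidirectionally against DMSO.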

[13] = read-out: Bcl-2 (BAX) gene, BAX (gene 581); experiment: LTEA_HepaRG_BAX: Life Technologies and Expression Analysis (LTEA) Assay for Bcl-2 (BAX) gene using HepaRG (AID 2283470)
In short: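 Differentiated HepaRG cells exposed 48 h in serum-free induction medium, eight half-log concentrations from 100 uM, in duplicate, 0.5% DMSO vehicle. BAX mRNA by TaqMan qRT-PCR, normalised to ACTB, GAPDH and POLR2A.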

[14] = read-out: adenosine kinase (ADK) gene, ADK (gene 132); experiment: LTEA_HepaRG_ADK: Life Technologies and Expression Analysis (LTEA) Assay for adenosine kinase (ADK) gene using HepaRG (AID 2283471)
In short: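 Following 48 h exposure of HepaRG cells in 0.5% DMSO (top concentration 100 uM, duplicate wells), ADK mRNA induction or suppression was measured by qRT-PCR, normalised to ACTB/GAPDH/POLR2A, and fitted bidirectionally relative to vehicle.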

[15] = read-out: Alpha-fetoprotein (AFP) gene, AFP (gene 174); experiment: LTEA_HepaRG_AFP: Life Technologies and Expression Analysis (LTEA) Assay for Alpha-fetoprotein (AFP) gene using HepaRG (AID 2283472)
In short: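 Differentiated human HepaRG cells exposed 48 h in serum-free induction medium, 8-point half-log series from 100 uM in 0.5% DMSO, duplicate. AFP mRNA by qRT-PCR, normalized to ACTB, GAPDH, POLR2A; bidirectional fit vs DMSO.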

BCL2L11 (gene 10018) = experiment: LTEA_HepaRG_BCL2L11: Life Technologies and Expression Analysis (LTEA) Assay for Bcl-2 (BCL2L11) gene using HepaRG (AID 2283473)
In short: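 Cells were plated, cultured 48 h, switched to serum-free induction medium, then dosed in duplicate for 48 h at eight half-log concentrations up to 100 uM. Lysates underwent RNA isolation and TaqMan qRT-PCR; gain or loss versus DMSO was fitted.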

[16] = read-out: Apolipoprotein A-V (APOA5) gene, APOA5 (gene 116519); experiment: LTEA_HepaRG_APOA5: Life Technologies and Expression Analysis (LTEA) Assay for Apolipoprotein A-V (APOA5) gene using HepaRG (AID 2283474)
In short: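 Human liver HepaRG cells are treated 48 h with test chemicals (100 uM top, half-log dilutions, 0.5% DMSO). APOA5 mRNA induction or loss is measured by qRT-PCR relative to vehicle.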

[17] = read-out: Bcl-2 (BID) gene, BID (gene 637); experiment: LTEA_HepaRG_BID: Life Technologies and Expression Analysis (LTEA) Assay for Bcl-2 (BID) gene using HepaRG (AID 2283476)
In short: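 Gene expression by qRT-PCR in HepaRG cells after 48 h exposure, duplicate wells, eight half-log concentrations topping at 100 uM in 0.5% DMSO. Normalized to ACTB, GAPDH, POLR2A; bidirectional fitting relative to DMSO.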

[18] = read-out: Apoptosis regulator Bcl-2 (Homo sapiens) (UniProt P10415); experiment: LTEA_HepaRG_BCL2: Life Technologies and Expression Analysis (LTEA) Assay for Bcl-2 gene using HepaRG (AID 2283475)
In short: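 Differentiated human HepaRG cells in serum-free induction medium exposed 48 h, in duplicate, to 8-point half-log series from 100 uM in 0.5% DMSO. BCL2 mRNA by qRT-PCR (TaqMan/Fluidigm), normalized to ACTB, GAPDH, POLR2A; bidirectional fit against DMSO.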

Measured: AC50

Broad substrate specificity ATP-binding cassette transporter ABCG2 (Homo sapiens), sequence (Q9UNQ0 whole entry, looked up): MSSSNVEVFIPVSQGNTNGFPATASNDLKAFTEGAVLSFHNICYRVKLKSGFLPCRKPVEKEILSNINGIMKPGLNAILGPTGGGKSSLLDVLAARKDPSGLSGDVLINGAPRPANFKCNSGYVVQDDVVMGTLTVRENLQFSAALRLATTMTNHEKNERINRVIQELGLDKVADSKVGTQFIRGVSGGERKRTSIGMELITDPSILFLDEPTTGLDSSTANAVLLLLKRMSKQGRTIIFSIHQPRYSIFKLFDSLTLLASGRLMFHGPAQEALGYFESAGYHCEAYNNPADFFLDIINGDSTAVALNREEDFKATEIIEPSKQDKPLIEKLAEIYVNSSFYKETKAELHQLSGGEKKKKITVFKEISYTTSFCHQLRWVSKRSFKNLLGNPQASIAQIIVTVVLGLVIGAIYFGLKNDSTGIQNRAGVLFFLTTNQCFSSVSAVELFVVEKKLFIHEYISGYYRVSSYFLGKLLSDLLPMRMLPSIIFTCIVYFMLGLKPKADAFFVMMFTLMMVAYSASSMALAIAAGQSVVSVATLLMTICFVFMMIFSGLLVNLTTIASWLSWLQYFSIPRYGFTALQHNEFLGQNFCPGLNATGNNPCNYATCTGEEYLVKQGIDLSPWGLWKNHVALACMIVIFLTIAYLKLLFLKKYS
Apoptosis regulator Bcl-2 (Homo sapiens), sequence (P10415 whole entry, looked up): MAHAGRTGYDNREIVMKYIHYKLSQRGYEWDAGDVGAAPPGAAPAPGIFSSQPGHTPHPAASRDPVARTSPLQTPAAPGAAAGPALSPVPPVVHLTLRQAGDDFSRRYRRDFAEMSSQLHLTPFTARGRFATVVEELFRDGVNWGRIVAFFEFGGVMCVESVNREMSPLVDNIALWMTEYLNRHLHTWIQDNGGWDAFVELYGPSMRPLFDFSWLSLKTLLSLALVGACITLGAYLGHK

C=CCCCCCCCCC(=O)O
active: [14] 6.84 nM
not listed: [18]
inactive: all other assays above

CC(C)=CCC/C(C)=C/CO
inactive: all assays above

CCCCCCCCO
not listed: [3]
inactive: all other assays above
